The record followed here is PubChem BioAssay AID504336 (NMMLSC, 2011).

“And” between values parts separate entries of the source, which are not always exact repeats. Identical values can stand only once. The source made the active and inactive calls.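 The calls were made as follows: active = compounds whose GFP signal falls below 65% of the DMSO control level; inconclusive = fewer than 70 yeast cells counted in the well; inactive = the rest.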

This assay is described as follows: TOR branch reporter RPL19A-GFP response – cell-based, S. cerevisiae, third cherry pick, flow cytometry, confirmation (AID 504336).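 Also: median GFP fluorescence of all gated yeast cells by flow cytometry; ratio of well median fluorescence to plate mean of DMSO wells with DMSO = 100%.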 As to conditions: S. cerevisiae RPL19A-GFP strain, 3 h, at 10 µM, hits give low values. In general terms: Flow cytometry measures light scatter and fluorescence of single cells or particles in a stream.
`Brc1ccc2ncnc(NCc3ccccc3)c2c1`: the GFP response relative to DMSO is 102% (inactive). As to `Cc1cccc(Nc2cc(=O)[nH]c(=O)[nH]2)c1`, the GFP response relative to DMSO was 100% (inactive). On to `C/C(=C\C(=O)c1ccccc1)Nc1cccc(O)c1`, for which the GFP response relative to DMSO is 98% (inactive). In the case of `C/C(=C\C(=O)c1ccccc1)Nc1ccc(O)cc1`, the GFP response relative to DMSO is 100% (inactive). As to `CC1=CN2C(=N)/C(=C/c3ccco3)C(=O)N=C2S1`, the GFP response relative to DMSO is 106% (inactive). In the case of `CCCCC(=O)NCCc1cc2c(OC)ccc(OC)c2[nH]c1=O`, the GFP response relative to DMSO was 97.5% (inactive). As to `Cc1ccc2c(C)ccc(O)c2n1`, the GFP response relative to DMSO is 103% (inactive). With `Oc1ccc(Cl)c2cccnc12`, the GFP response relative to DMSO was 98% (inactive). As for `COc1cccc(N/C=C/C(=O)c2ccc(C)cc2)c1`, the GFP response relative to DMSO is 103% (inactive). On to `Cc1cccc(Nc2cc(=O)[nH]c(=O)[nH]2)c1C`, for which the GFP response relative to DMSO is 98.5% (inactive). On to `COc1ccc(-c2cc(C(F)(F)F)nc(S(C)(=O)=O)n2)cc1OC`, for which the GFP response relative to DMSO is 99.6% (inactive) and 103% (inactive).

With `COc1cc(OC)cc(C(=O)Nc2ccc(-c3nc4ccccc4o3)cc2)c1`, the GFP response relative to DMSO is 103% (inactive).

As for `O=C(Nc1ccccc1Cl)ON=C1c2ccccc2-c2ccccc21`, the GFP response relative to DMSO is 102% (inactive).

`CCc1sc(C(=O)Nc2nc(-c3ccccn3)cs2)cc1C`: the GFP response relative to DMSO is 101% (inactive).

`COc1cccc(N/C(C)=C/C(=O)c2ccc(Br)cc2)c1`: the GFP response relative to DMSO is 101% (inactive). `CNc1nc(N)c([N+](=O)[O-])c(Nc2ccccc2OC)n1`: the GFP response relative to DMSO was 103% (inactive).

As to `CCOC(=O)CS(=O)(=O)c1nc(-c2ccccc2)cc(C(F)(F)F)n1`, the GFP response relative to DMSO was 93.1% (inactive).

Regarding `Cc1cccc(N/C=C/C(=O)c2ccc(Cl)cc2)c1`, the GFP response relative to DMSO is 99.6% (inactive). Take `Cc1ccc2nc(-c3ccc(NC(=O)c4cccnc4)cc3)oc2c1`: the GFP response relative to DMSO is 97.2% (inactive). Take `Cc1ccc(Nc2cc(=O)[nH]c(=O)[nH]2)cc1C`: the GFP response relative to DMSO is 96.5% (inactive).

`C=CCNc1ncnc2ccccc12`: the GFP response relative to DMSO is 103% (inactive). On to `Cc1nc2c(O)cccc2cc1CO`, for which the GFP response relative to DMSO is 102% (inactive). Turning to `CCCC(=O)Nn1cnc2c(c1=O)C1(CCCCC1)Cc1ccccc1-2`, the GFP response relative to DMSO was 103% (inactive).

For `COc1ccccc1-c1cc(C(F)(F)F)nc(S(C)(=O)=O)n1`, the GFP response relative to DMSO was 96.2% (inactive).

As for `Nc1cc(C(=O)O)c(N)c2c1C(=O)c1ccccc1C2=O`, the GFP response relative to DMSO is 98.5% (inactive). As for `O=C(N/N=C/c1ccccc1)c1cccc2ccccc12`, the GFP response relative to DMSO was 98.3% (inactive). In the case of `COc1ccccc1-c1cc(C(F)(F)F)nc(S(=O)(=O)CCCC(=O)O)n1`, the GFP response relative to DMSO is 102% (inactive). As to `NC(=O)COc1cccc2cccnc12`, the GFP response relative to DMSO is 102% (inactive). Regarding `Cc1cc(C)c2ccc(C(=O)O)nc2c1O`, the GFP response relative to DMSO is 98.5% (inactive). `CC(=O)Nc1ccc(-c2nc3ccccc3o2)cc1`: the GFP response relative to DMSO is 99.6% (inactive). `CC(=O)CC(=O)Nc1ccc(C(N)=O)cc1`: the GFP response relative to DMSO was 100% (inactive).

Turning to `COc1cccc(NC(=O)CC(C)=O)c1`, the GFP response relative to DMSO was 99.1% (inactive). As for `COc1ccc(Nc2nc(NN)nc(C)c2[N+](=O)[O-])cc1`, the GFP response relative to DMSO is 99.3% (inactive). On to `Cc1ccc(NN2C(=O)C=C(c3ccccc3)C2=O)cc1`, for which the GFP response relative to DMSO is 61.2% (active).

As for `CSc1ccccc1OCc1cc(C(=O)N2CCN(C)C(c3ccccc3)C2)no1` (centres undefined), the GFP response relative to DMSO is 101% (inactive). On to `CCCC(=O)Nn1cnc2c(c1=O)C1(CCCC1)Cc1ccccc1-2`, for which the GFP response relative to DMSO is 102% (inactive). For `NC(=O)c1ccnc2c(O)cccc12`, the GFP response relative to DMSO was 98.8% (inactive). As for `O=C(Nc1ccccc1)ON=C1c2ccccc2-c2ccccc21`, the figure is 92.3% (inactive); as for `COCCCNc1nc(N)c([N+](=O)[O-])c(Nc2ccccc2OC)n1`, 99.1% (inactive).
